These results are taken from PubChem BioAssay (NCI).

The panel holds about 83,000 compounds, 20% with a hit somewhere; the sample as a whole holds those more often.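 For each line, cells grew in 96-well plates with the test compound present at a single concentration for 48 hours.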 A number with no mark means an inactive call. Calls of active or inactive are those of the source. How the source made its calls: active means growth percent below 10; inactive means the rest.

What all share (experiment): NCI-60 one-dose screen, 48 h (100 = growth as untreated, 0 = no growth, -100 = all killed)
Holding throughout (conditions): 10 µM unless noted

In assay [1] the test system is NCI-H23 lung.
Assay [2] has as its system NCI-H226 lung.
Assay [3] deals with NCI-H322M lung.
In assay [4] the test system is HOP-62 NSCLC.
In assay [5] the test system is NCI-H460 lung.
In assay [6] the test system is HOP-92 NSCLC.
In assay [7] the test system is NCI-H522 lung.
The test system of assay [8] is A549/ATCC NSCLC.
In assay [9] the test system is 786-0 renal.
Assay [10] has as its system COLO 205 colon.
Assay [11] concerns DU-145 prostate.
Assay [12] has as its system K-562 leukemia.
In assay [13] the test system is MALME-3M melanoma.
In assay [14] the test system is MDA-MB-231 breast.
Assay [15] has as its system RXF 393 renal.
In assay [16] the test system is SF-268 CNS.
For assay [17], the system named is SF-295 CNS.
In assay [18] the test system is SF-539 CNS.
For assay [19], the system named is UACC-257 melanoma.
For assay [20], the system named is M14 melanoma.

Consider `c1nc(SC2=NCCN2)c2[nH]cnc2n1`, for which the growth in assay [1] is 46.2%; in assay [2] it was 46.9%; in assay [3] it was 36.3%; in [4] it was 23.2%; in [5] it was 66.5%; in assay [6] it was 36.2%. Also, the growth in assay [7] is 25%; in assay [8], 82.9%; in [9], 22.7%; in assay [10], 56.8%; in assay [11], 37.3%; in assay [12] it was 14.3%. The growth in assay [13] was 47.3%; in [14] it was 37.7%; in [15] it was 59.7%; in assay [16] it was 46.5%; in assay [17], 29.1%; in [18], 24.3%. Also, the growth in assay [19] was 66.8%; in [20], 14.7%.

For `Cc1ccc(NC(=O)CN2CCOCC2)cc1Cl`, the growth in assay [1] was 101%; in assay [2] it was 92.8%; in assay [3], 93.4%; in [4], 91%; in assay [5], 100%; in assay [6], 80.8%. Also, the growth is 76.5% in [7]; 95.3% in [8]; 95% in assay [9]; 102% in [10]; 102% in [11]; 94.7% in [12]. Further, the growth is 102% in assay [13]; 96% in assay [14]; 104% in [15]; 103% in assay [16]; 94.3% in assay [17]; 98.7% in [18]. Also, the growth was 88.1% in [19] and 100% in [20].

Regarding `COc1ccc(/C=C/C(=O)c2ccc(Oc3ncnc4ccccc34)cc2)cc1OC`, the growth was 81.9% in [1]; 80.2% in assay [2]; 76.1% in assay [3]; 87.7% in assay [4]; 88.4% in assay [5]; 84.6% in assay [6]. Also, the growth in assay [7] is 53.5%; in [8], 59.2%; in assay [9], 82.4%; in assay [10], 85.4%; in assay [11], 61.9%; in assay [12], 9.19% (active). The growth was 77.5% in [13]; 81.6% in assay [14]; 88.1% in assay [15]; 74.8% in [16]; 85.7% in assay [17]; 73.5% in assay [18]. The growth in assay [19] was 93.8%; in assay [20], 64.3%.

As to `Nc1nccc2c1ccn2-c1cccc(NC(=O)c2ccc(N3CCOCC3)c(C(F)(F)F)c2)c1`, the growth in [1] was 16.4%; in assay [2], 35.8%; in [3] it was 35.3%; in assay [4], 24.1%; in [5] it was 1.28% (active); in assay [6], -6.29% (active). The growth in assay [7] is -43% (active); in assay [8], 10.8%; in assay [9], -38.9% (active); in [10], -38.6% (active); in assay [11], -0.195% (active); in assay [12] it was 9.79% (active). In addition, the growth is 39.8% in [13]; 6.1% (active) in assay [14]; -75.9% (active) in assay [15]; 21.8% in assay [16]; -30.9% (active) in assay [17]; 3.23% (active) in [18]. Moreover, the growth is 59.2% in [19] and 16% in assay [20].

Take `Cc1ccc2[nH]c3nc4cccnc4c(C)c3c2c1`: the growth is 36.5% in [1]; 77.9% in assay [2]; 44.4% in assay [3]; 63.2% in assay [4]; 11.4% in [5]; 115% in assay [6]. Further, the growth in assay [7] is 70.3%; in assay [8] it was 74.5%; in assay [9], 107%; in assay [10] it was 101%; in [11], 102%; in [12], 89.1%. Besides, the growth is 127% in assay [13]; 37.1% in assay [14]; 84.7% in assay [15]; 92.3% in assay [16]; 99.9% in assay [17]; 76.2% in [18]. Also, the growth is 112% in [19] and 103% in [20].

For `CC(C)NCC(O)COc1ccc(CC(N)=O)cc1` (stereo not given), the growth is 105% in [1]; 102% in assay [2]; 100% in [3]; 102% in assay [4]; 109% in assay [5]; 85.6% in assay [6]. For the same molecule, the growth in [7] is 94.9%; in [8], 106%; in assay [9], 97.2%; in assay [10] it was 114%; in assay [11], 109%; in assay [12], 96.6%. The growth was 98.4% in assay [13]; 103% in assay [14]; 111% in [15]; 112% in [16]; 95.8% in assay [17]; 109% in assay [18]. Also, the growth in assay [19] is 104%; in [20] it was 98.3%.

On to `CC1CCC(C(C)C)C(NN)C1` (stereo not given), for which the growth in [1] is 106%; in assay [2], 88%; in assay [3] it was 91.2%; in [4], 96%; in assay [5], 108%; in assay [6] it was 110%. Besides, the growth in assay [7] is 70.9%; in [8], 80.6%; in [9], 98.8%; in assay [10], 103%; in [11] it was 109%; in assay [12] it was 92.2%. For the same molecule, the growth in [13] was 112%; in assay [14], 108%; in assay [15], 115%; in assay [16] it was 107%; in [17] it was 107%; in [18], 103%. Besides, the growth in assay [19] is 78.6%; in [20], 102%.

As to `COc1cc(-c2nc(N)n(CC(=O)Nc3ccc(/C(C)=N\O)cc3)n2)cc(OC)c1OC`, the growth in assay [1] is 95.8%; in assay [2] it was 94.8%; in assay [3], 94.2%; in assay [4] it was 94.5%; in [5] it was 106%; in assay [6] it was 88.2%. Besides, the growth was 60.8% in [7]; 74.2% in [8]; 104% in assay [9]; 104% in [10]; 108% in [11]; 96.1% in assay [12]. The growth is 96.7% in assay [13]; 103% in [14]; 105% in assay [15]; 93.5% in assay [16]; 101% in [17]; 97.1% in assay [18]. Moreover, the growth in assay [19] is 63.7%; in [20], 101%.
